This passage reports Potency, activity, negative = inhibition and activation results from PubChem BioAssay (Tox21).

Structures are written as SMILES. Where “and” joins values, the source holds several entries; their conditions need not be identical. Equal values may be shown once. A number with no mark means an inactive call. Records with an inconclusive call do not appear. Calls of active or inactive are those of the source. Unless noted, calls come from the whole dose curve; as a rule, active = well fitted curve in the direction sought with a large enough effect in the repeat runs; inconclusive = weak or mixed curves; inactive = no such curve, though single readings can be large; an effect the other way counts as inactive or inconclusive.

Assay [1] is described as follows: qHTS assay to identify small molecule antagonists of the progesterone receptor (PR) signaling pathway - cell viability counter screen (AID 1346798). Note: nearly all actives have a fitted effect of over 50% in size. Note: potency is the fitted concentration of half-maximal effect. The essentials:
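PR-UAS-bla HEK293T cells, 3,000/well in 2% charcoal-stripped FBS medium, dosed with compounds plus R5020 agonist and incubated 16 h at 37C. Viability then measured in the same wells by CellTiter-Glo luminescence after 30 min at RT.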
(qHTS replaces the single test concentration by a dilution series.)

Assay [2] is described as follows: qHTS assay to identify small molecule agonists of the progesterone receptor (PR) signaling pathway - cell viability counter screen (AID 1346799; calls by dose curve; note: nearly all actives have a fitted effect of over 45% in size; note: potency is the fitted concentration of half-maximal effect). In short, it runs like this:
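Counter screen in the PR-UAS-bla HEK293T wells (2% charcoal-stripped FBS, 16 h compound exposure at 37 C) after the bla read. CellTiter-Glo added, 30 min at room temperature, luminescence read as cell viability.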

The nature of assay [3]: qHTS assay to identify small molecule agonists of the TGF-beta/Smad signaling pathway - cell viability counter screen (AID 1346829). Note: nearly all actives have a fitted effect of over 45% in size. Note: potency is the fitted concentration of half-maximal effect. The essentials: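 HEK 293T SBE-bla line, 5 hr compound exposure at 37 C, multiplexed CellTiter-Glo viability read by luminescence.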
Assay [4] can be described thus: Human pregnane X receptor (PXR) small molecule agonists, qHTS cell viability counter screen (AID 1346977). Note: nearly all actives have a fitted effect of over 50% in size. Note: potency is the fitted concentration of half-maximal effect. In short, it runs like this:
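PXR-Luc HepG2 cells (2,000/well, 5% charcoal-stripped FBS) preincubated 5 hr, then exposed to compounds 24 hr at 37 C. Viability read in the same wells by CellTiter-Fluor fluorescence, reagent added at 23 hr, 1 hr incubation.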

Assay [5] addresses Thyrotropin-releasing hormone receptor (Homo sapiens) (UniProt P34981). The experiment in a line: qHTS assay to identify small molecule antagonists of the thyrotropin-releasing hormone receptor (TRHR) signaling pathway (AID 1346877; active = well fitted inhibition curve with a large enough effect in the repeat runs, not every such curve was filed as active; note: series mostly up to about 51 µM). The essentials:
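Calcium signal in dye-loaded TRHR/HEK293 cells; compounds added 5 min before TRH (1 nM final); fluorescence monitored 3 min at 1 s steps.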

Assay [6] has the same target. The experiment in a line: qHTS assay to identify small molecule agonists of the thyrotropin-releasing hormone receptor (TRHR) signaling pathway (AID 1346891; calls by dose curve; note: potency is the fitted concentration of half-maximal effect; for activation: series mostly up to about 58 µM). In short, it runs like this:
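HEK293 cells expressing TRHR plated 18 h at 37 C/5% CO2, calcium dye-loaded 2 h at 37 C, then compound added (agonist mode); kinetic calcium fluorescence read 3 min at 1 s intervals; 15 concentrations in triplicate.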

Assay [7] can be described thus: qHTS assay to identify small molecule antagonists of the TGF-beta/Smad signaling pathway - cell viability counter screen (AID 1346824). Note: nearly all actives have a fitted effect of over 50% in size. Note: potency is the fitted concentration of half-maximal effect. In short, it runs like this:
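Cytotoxicity counter-screen run in the same wells as the beta-lactamase Smad reporter read: CellTiter-Glo luminescence after 30 min at room temperature. HEK 293T SBE-bla cells had 5 hr compound exposure at 37 C with TGF-beta1 (0.25 ng/mL stock).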

A short description of assay [8]: qHTS assay to identify small molecule agonists of the TGF-beta/Smad signaling pathway (AID 1346859; active = well fitted activation curve with a large enough effect in the signal ratio in the repeat runs, not every such curve was filed as active; the % refers to the signal ratio; note: series mostly up to about 77 µM). In short, it runs like this: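 SBE-bla HEK293T cells plated overnight, then compound exposure for 5 h at 37 C. Beta-lactamase reporter read with LiveBLAzer B/G FRET substrate after 2 h at room temperature, fluorescence at 405 nm excitation, 460/530 nm emission.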
% is set by controls: 0 for no effect and ±100 for the full control effect.

Thyrotropin-releasing hormone receptor (Homo sapiens), sequence (P34981 whole entry, looked up): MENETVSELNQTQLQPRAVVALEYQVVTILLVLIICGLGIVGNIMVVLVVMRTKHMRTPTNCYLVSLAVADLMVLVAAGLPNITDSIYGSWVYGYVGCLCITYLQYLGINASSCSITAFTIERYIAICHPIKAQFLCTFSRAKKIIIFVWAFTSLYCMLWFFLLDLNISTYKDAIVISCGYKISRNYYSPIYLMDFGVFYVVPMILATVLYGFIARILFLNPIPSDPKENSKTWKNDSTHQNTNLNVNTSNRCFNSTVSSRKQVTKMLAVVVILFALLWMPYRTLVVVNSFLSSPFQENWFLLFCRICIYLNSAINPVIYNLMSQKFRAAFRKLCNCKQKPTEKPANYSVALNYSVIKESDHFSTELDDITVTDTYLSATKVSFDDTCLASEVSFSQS

As to `CCCCCCCCCCCCc1ccc(O)cc1`, the Potency was 54.5 µM (active) in assay [1], 30.6 µM (active) in assay [2], 49 µM (active) in assay [3] and 30.6 µM (active) in assay [4].

On to `C=CC(=O)OCC(CO)(COC(=O)C=C)COC(=O)C=C`, for which the Potency in assay [1] is 17.3 µM (active) and 27.3 µM (active); in assay [2], 27.4 µM (active) and 30.6 µM (active). Also, the Potency entry in assay [5] and in assay [6] was “inactive” each time.

For the molecule `CC/C(=C(\c1ccc(O)cc1)c1ccc(OCCN(C)C)cc1)c1ccccc1`, the Potency was 27.4 µM (active) in assay [1]; 27.4 µM (active) in assay [2]; 61.8 µM (active) in assay [7]; 55.1 µM (active) in assay [3]; 19.4 µM (active) in assay [4]. The Potency result in assay [6] was “inactive”.

For `CCN(C(=O)c1cc(C)cc(OC[C@H](C)Nc2ccncc2)c1)C(C)C`, the Potency result in assay [1], in assay [2], in assay [7], in assay [8], in assay [5] and in assay [6] was “inactive” each time.

`[Cl][Bi]([Cl])([c]1ccccc1)([c]1ccccc1)[c]1ccccc1`: the values for the Potency in assay [1], in assay [2] and in assay [4] were 3.05 µM (active), 1.71 µM (active) and 3.83 µM (active), respectively.

On to `CC1=C(/C=C/C(C)=C/C=C/C(C)=C/C=O)C(C)(C)CCC1`, for which the results for the Potency in assay [1], in assay [2] and in assay [4] were 68.2 µM (active), 60.8 µM (active) and 60.8 µM (active), respectively. The Potency entry in assay [8], in assay [5] and in assay [6] was “inactive” in each case.

In the case of `CCCCCCCC[P+](CCCCCCCC)(CCCCCCCC)CCCCCCCC`, the Potency in assay [1] was 15.3 µM (active); in assay [7], 21.7 µM (active); in assay [3] it was 17.3 µM (active). For the same molecule, the Potency entry in assay [5] and in assay [6] was “inactive” throughout.

With `Nc1nc2ccccc2n1Cc1ccc(F)cc1`, the Potency entry in assay [1], in assay [2], in assay [7], in assay [8], in assay [5] and in assay [6] was “inactive” each time.

Take `C[C@]12CCC(=O)C=C1CC[C@@H]1[C@@H]2[C@@H](O)C[C@@]2(C)[C@H]1CC[C@]2(O)C(=O)COC(=O)CCC(=O)O`: the Potency result in assay [1], in assay [7], in assay [3], in assay [8], in assay [5] and in assay [6] was “inactive” in each case. Besides, in assay [4], the Potency result is “inactive”.

As for `O=S1(=O)CC(Cl)(Cl)C(Cl)(Cl)C1`, the results for the Potency in assay [1], in assay [2] and in assay [4] were 13.7 µM (active), 12.2 µM (active) and 2.73 µM (active), respectively. Besides, the Potency entry in assay [5] and in assay [6] was “inactive” throughout.

As for `CCCCCCCCCCCCCCCCCC[N+](C)(C)Cc1ccccc1`, the Potency in assay [1] is 27.6 µM (active); in assay [2], 7.77 µM (active); in assay [7], 49.5 µM (active); in assay [3], 49.5 µM (active); in assay [4], 11 µM (active).

As for `CCCCCCCC/C=C\CCCCCCCCOCCO`, the Potency was 31.6 µM (active) in assay [1], 25.1 µM (active) in assay [2], 63.7 µM (active) in assay [7] and 15.9 µM (active) in assay [4]. The Potency result in assay [6] was “inactive”.

`O=C1C=CC(=O)N1`: the Potency was 55.9 µM (active) in assay [1] and 62.8 µM (active) in assay [2]. Moreover, the Potency entry in assay [8], in assay [5] and in assay [6] was “inactive” throughout.

For the molecule `OCCN1CCN(CC/C=C2/c3ccccc3Sc3ccc(C(F)(F)F)cc32)CC1`, the Potency in assay [1] is 23.7 µM (active); in assay [2] it was 29.8 µM (active); in assay [4], 29.8 µM (active). The Potency result in assay [7], in assay [8], in assay [5] and in assay [6] was “inactive” in each case.

`CC(C)(C)c1ccc(C(=O)O)cc1`: the Potency entry in assay [1], in assay [2], in assay [7], in assay [8] and in assay [4] was “inactive” each time.

Consider `c1cc(C(c2ccc(OCC3CO3)cc2)c2ccc(OCC3CO3)cc2)ccc1OCC1CO1` (centres undefined), for which the Potency result in assay [1] and in assay [7] was “inactive” each time.

Regarding `O=C(Nc1cccc([N+](=O)[O-])c1)c1cc2ccccc2cc1O`, the Potency in assay [1] is 24.3 µM (active). Moreover, the Potency result in assay [2], in assay [8], in assay [5] and in assay [6] was “inactive” in each case.

For the molecule `CCCCN(CCCC)c1ccc(C(=O)c2ccccc2C(=O)O)c(O)c1`, the Potency result in assay [1], in assay [7], in assay [3] and in assay [6] was “inactive” in each case. In addition, the Potency in assay [2] was 24.6 µM (active).

As to `Nc1ccc2c3c(cccc13)-c1ccccc1-2`, the Potency result in assay [2], in assay [7], in assay [3] and in assay [5] was “inactive” each time. Moreover, the Potency in assay [6] was 31.2 µM (active).

On to `O=c1cc(-c2ccc(O)cc2)oc2cc(O)cc(O)c12`, for which the Potency result in assay [7], in assay [3], in assay [8], in assay [5] and in assay [6] was “inactive” in each case. The Potency in assay [4] was 39.8 µM (active) and 27.3 µM (active).

`CCCCCCCC/C=C/CCCCCCCC1=NCCN1CCO`: the Potency in assay [2] is 61.1 µM (active). The Potency entry in assay [7], in assay [5] and in assay [6] was “inactive” in each case.

For the molecule `CCN1/C(=C/C=C/c2sc3ccccc3[n+]2CC)Sc2ccccc21`, the Potency is 4.65 µM (active) in assay [3] and 5.17 µM (active) in assay [4]. Moreover, in assay [5], the activity, negative = inhibition is -4.16% [at 10.5 µM]. Also, the activation in assay [6] is -0.259% [at 11.8 µM].

In the case of `Nc1ccc(N)c2ccccc12`, the Potency result in assay [2], in assay [5] and in assay [6] was “inactive” each time. Also, in assay [4], the Potency was 24.3 µM (active).

As to `O=C(NOCC1CC1)c1ccc(F)c(F)c1Nc1ccc(I)cc1Cl`, the Potency entry in assay [7], in assay [3], in assay [8], in assay [5] and in assay [6] was “inactive” each time. Further, the Potency in assay [4] is 18.8 µM (active).

With `[Cl][Au]([Cl])[Cl]`, the Potency result in assay [7], in assay [5] and in assay [6] was “inactive” throughout. For the same molecule, the Potency in assay [3] was 54.9 µM (active).

On to `N/C(=N\N=C\c1ccc(Cl)cc1)N/N=C/c1ccc(Cl)cc1`, for which, in assay [1], the Potency was 29.8 µM (active). Moreover, the Potency entry in assay [7], in assay [8], in assay [5] and in assay [6] was “inactive” each time.
